{
  "source": "PubChem BioAssay (NCATS)",
  "note": "Results filed as inconclusive are left out. A call without a number means that no potency is given here. The source made the active and inactive calls. The call rests on the fitted dose curve; in most records, active means well fitted inhibition curve with a large enough effect; inconclusive means small, poorly fitted or top-dose-only effect; inactive means flat fitted curve, though single readings scatter.",
  "data": [
    {"target": "Calcium and integrin-binding protein 1 (Homo sapiens) (UniProt Q99828)", "sequence (Q99828 whole entry, looked up)": "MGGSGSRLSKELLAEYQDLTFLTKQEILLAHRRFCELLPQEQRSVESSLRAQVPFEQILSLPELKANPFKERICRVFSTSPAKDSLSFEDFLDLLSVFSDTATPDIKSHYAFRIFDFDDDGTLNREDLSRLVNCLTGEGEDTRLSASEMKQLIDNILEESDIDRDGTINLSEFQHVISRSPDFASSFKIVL", "assay": "Primary qHTS for Identification of Calcium Integrin Binding Protein 1 (CIB1) Competitor (AID 1508620);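 further: GST tagged CIB1 binding a fluorescein labelled alphaIIb integrin peptide tracer; top concentration of the series differs between compounds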", "conditions": "CIB1-GST / FITC-alphaIIb peptide fluorescence polarization; series mostly up to 114 µM", "outline": "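Fluorescence polarization competition: CIB1-GST (1 uM final) preincubated with compound 15 min at room temperature, then FITC-labeled alphaIIb peptide (100 nM final) added for another 15 min. Polarization read at Ex 480/Em 540.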", "values": [
      {"smiles": "COc1ccc(-c2ccc3ncnc(NCCc4cnc[nH]4)c3c2)cc1OC", "Potency": "inactive"},
      {"smiles": "Cc1cccc(-n2cnc3cc(C(=O)N4CCCC(C)(C)C4)ccc32)c1", "Potency": "inactive"},
      {"smiles": "COc1cccc(C(=O)NC2CCN(C#N)CC2)c1", "Potency": "inactive"},
      {"smiles": "Cc1ccc(OCCn2c(CCNC(=O)c3ccc4cc[nH]c4c3)nc3ccccc32)cc1", "Potency": "inactive"},
      {"smiles": "NC(=O)C1CCN(c2nc(-c3cccc(Cl)c3)cs2)CC1", "Potency": "inactive"},
      {"smiles": "COc1ccc(C2Nc3ccccc3C(=O)N2Cc2ccco2)cc1COc1c(C)cccc1C", "note": "(centres undefined)", "Potency": "inactive"},
      {"smiles": "CCOc1ccc(C(=O)Oc2ccc(-c3nc4ccccc4[nH]3)cc2)cc1", "Potency": "inactive"},
      {"smiles": "Cc1ccc(OCCn2c(CCNC(=O)c3ccc(C)cc3)nc3ccccc32)cc1", "Potency": "inactive"},
      {"smiles": "Cc1ccc(C[C@H](C(=O)O)N2C(=O)c3ccc(C(=O)O)cc3C2=O)cc1", "Potency": "inactive"},
      {"smiles": "Nc1ncc(-c2cccc(-c3nn4c(=O)cc(N5CCNCC5)nc4s3)c2)cn1", "Potency": "inactive"},
      {"smiles": "Cc1cc2c(s1)c1cnn(Cc3ccccc3C)c(=O)c1n2C", "Potency": "inactive"},
      {"smiles": "O=S1(=O)N=C(Oc2ccc(-c3ccccc3)cc2)c2ccccc21", "Potency": "inactive"},
      {"smiles": "CCC(=O)NC(c1cc(Cl)c2ccccc2c1O)C1CC1", "note": "(centres undefined)", "Potency": "inactive"},
      {"smiles": "Cc1csc(CNc2ncnc3ccc(-c4ccc5c(c4)OCCO5)cc23)c1", "Potency": "inactive"},
      {"smiles": "O=C1CCc2cc(S(=O)(=O)Nc3cccc(B(O)O)c3)ccc2N1", "Potency": "inactive"},
      {"smiles": "O=S(=O)(NCC1CCC(NS(=O)(=O)c2c(F)cccc2F)CC1)c1ccc2c(c1)OCCO2", "note": "(centres undefined)", "Potency": "inactive"},
      {"smiles": "O=C(O)c1ccc(-c2noc(-c3ccccc3F)n2)cc1", "Potency": "inactive"},
      {"smiles": "COc1ccc(NC(=O)C(OC(=O)CNC(=O)c2ccccc2)c2ccccc2)cc1Cl", "note": "(centres undefined)", "Potency": "inactive"},
      {"smiles": "c1ccc2[nH]c(-c3ccc(NCc4ccc5c(c4)OCCO5)cc3)nc2c1", "Potency": "inactive"},
      {"smiles": "CC(C)(Nc1nc(-c2ccccc2C(F)(F)F)nc2ccccc12)c1ccc(-c2cccc(C(F)(F)F)c2)cc1", "Potency": "inactive"},
      {"smiles": "O=C(Nc1cccnc1)C1CCCCC1", "Potency": "inactive"},
      {"smiles": "O=C(OCC#CCSc1nnc(-c2cccc3ccccc23)o1)c1ccc(F)cc1", "Potency": "inactive"},
      {"smiles": "O=[S+]([O-])(Nc1ccc(-c2nc3ccccc3[nH]2)cc1)c1ccc2c(c1)CCO2", "Potency": "inactive"},
      {"smiles": "NC(=O)C1CCN(c2nc(-c3ccc(OC(F)(F)F)cc3)cs2)CC1", "Potency": "inactive"},
      {"smiles": "COc1ccc(C2=Nn3c(nnc3-c3ccccc3OC)SC2)c(OC)c1", "Potency": "inactive"},
      {"smiles": "CC(C)(C)OC(=O)Nc1ncnc2c1C(c1ccccc1)c1c(ccc3ccccc13)O2", "note": "(centres undefined)", "Potency": "inactive"},
      {"smiles": "Cc1ccccc1Nc1nc(C#N)nc(NC2CCCC2)n1", "Potency": "inactive"},
      {"smiles": "CC(C)(C)OC(=O)N1CCN(c2ccc(NCc3ncc(-c4ccc(C#N)cc4)o3)cc2)CC1", "Potency": "inactive"},
      {"smiles": "CCN(CC)c1ccc(NC(=O)CN(C)Cc2c(O)ccc3ccccc23)cc1", "Potency": "inactive"},
      {"smiles": "COc1ccc(C(=O)Nc2ccc(-c3nc4ccccc4[nH]3)cc2)cc1Br", "Potency": "inactive"},
      {"smiles": "O=c1cc(CN2CCCN(c3ccc(C(F)(F)F)cn3)CC2)nc2ccccn12", "Potency": "inactive"},
      {"smiles": "O=C(O)c1cc(Br)c(O)c2ncccc12", "Potency": "inactive"},
      {"smiles": "COc1cc(O)c(C(CC(=O)N2CCC(Cc3ccccc3)CC2)c2ccc(OC)c(OC)c2)c(OC)c1", "note": "(centres undefined)", "Potency": "inactive"},
      {"smiles": "N#Cc1cccc(-c2ccc(CNc3nc(-c4ccccc4C(F)(F)F)nc4ccccc34)cc2)c1", "Potency": "inactive"},
      {"smiles": "CC(=O)N1CCN(c2ccc(NCc3ccc(-c4cccc(Cl)c4)o3)cc2)CC1", "Potency": "inactive"},
      {"smiles": "COc1ccccc1CNc1ccc(S(=O)(=O)Nc2nccs2)cc1", "Potency": "inactive"},
      {"smiles": "CCCCN(C)C(=O)Cn1nc(-c2ccc(Cl)cc2)ccc1=O", "Potency": "inactive"},
      {"smiles": "O=C(O)c1ccc2c(c1)C(=O)N([C@H](Cc1ccc3ccccc3c1)C(=O)O)C2=O", "Potency": "inactive"},
      {"smiles": "C[C@H]1CN(S(=O)(=O)c2c(F)cccc2F)CCN1S(=O)(=O)c1ccc2c(c1)OCCO2", "Potency": "inactive"}
    ]}
  ]
}
